Measured values reported in PubChem BioAssay AID435019 (Southern Research Specialized Biocontainment Screening …, 2010).
Screen size: about 2,300 compounds; about 1,200 (52%) were called active. No rule for the calls is given here. The set was probably picked from earlier hits. Some of the results follow. Measured potencies and affinities stand elsewhere.

Experiment: mammalian cell cytotoxicity, dose response, cytotoxicity control for M. tuberculosis inhibitor project (AID 435019);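 also: lower values mean fewer viable cells so more cytotoxicity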
Conditions: cytotoxicity counter-screen; series mostly up to 40 µM

| SMILES | outcome |
| --- | --- |
| CCOC(=O)c1nnc(-c2ccccc2)nc1NCc1ccccc1 | inactive |
| O=C(OCC(=O)N1CCCCC1)c1cc2ccccc2cc1O | inactive |
| COC(=O)C(CCSC)NC(=O)c1cn(-c2ccc(OC)cc2)c(=O)c2ccccc12 (centres undefined) | inactive |
| COC(=O)CSc1nnc([C@H](CC(C)C)NC(=O)OC(C)(C)C)o1 | inactive |
| COC(=O)C(C)Oc1ccc(Cc2ncc(C(F)(F)F)cc2Cl)cc1 (centres undefined) | inactive |
| CCCCNC(=S)Nc1ccc2cn[nH]c2c1 | inactive |
| COC(=O)[C@H](CC(C)C)NC(=O)c1cc2c(cn1)[nH]c1ccccc12 | inactive |
| CCc1nc2ccccc2c(C(=O)Nc2cc(C)ccc2C)c1C | inactive |
| O=C(Oc1ccc2ccccc2c1)c1cncc(Br)c1 | inactive |
| CCCCn1c(N)c(N(CC(C)C)C(=O)c2oc3c(Cl)cccc3c2C)c(=O)[nH]c1=O | inactive |
| N=C1C(c2nc3ccccc3[nH]2)=C(O)CN1NC(=O)c1c[nH]c2ccccc12 | inactive |
| Cc1ccc(CN2CC(C(=O)OCc3ccccc3Cl)CC2=O)cc1 (centres undefined) | inactive |
| CCOC(=O)CSc1ncnc2c1sc1nc(N3CCOCC3)c3c(c12)CCCC3 | inactive |
| COc1ccc(NC2=C(C(C)=O)C(c3ccc4c(c3)OCO4)C(C(C)=O)C(C)(O)C2)cc1 (centres undefined) | inactive |
| CCCNC(=O)NC(=O)COc1ccc2oc3ccccc3c2c1 | inactive |
| COc1ccc(-c2cc3n(n2)CCc2nc4ccccc4n2-3)cc1 | inactive |
| NNC(=S)Nc1ccccc1Cl | inactive |
| CCCCCOC(=O)Nc1nnc(CCCCC)s1 | inactive |
| O=C(CSc1nnnn1-c1ccc2c(c1)OCCO2)OC1CCCCC1 | inactive |
| C=CCc1c(C)nc2ccc(C(=O)OCC)cc2c1Cl | inactive |
| O=C(Nc1nc2c(s1)CCCC2)c1cc(-c2ccc3c(c2)OCO3)nc2ccccc12 | inactive |
| C/C(=N\Nc1nc2c(s1)CCCC2)c1ccccc1 | inactive |
| COC(=O)c1ccc2c(=O)[nH]c(CSc3nc(C)cs3)nc2c1 | inactive |

| SMILES | outcome |
| --- | --- |
| C/C(=N\Nc1ccc([N+](=O)[O-])cc1)c1cccc(N)c1 | inactive |
| O=C1c2ccccc2S(=O)(=O)c2cc(C(=O)N3CCN(c4c(Cl)cncc4Cl)CC3)ccc21 | inactive |
| O=C(/C=C/c1ccc(OCCCF)cc1)Nc1ccnc(-c2ccncc2)n1 | inactive |
| CCCCOC1CC(c2ccc(OCc3ccc(OC)cc3)c(OC)c2)N(C)O1 (centres undefined) | inactive |
| CO/N=C\CC(=O)Nc1ccc(Oc2ccccc2)cc1 | inactive |
| O=C1c2ccccc2C(=O)N1Nc1ccccc1 | inactive |
| O=C1C(=O)N(c2ccccc2)c2ccccc21 | inactive |
| CC(=O)c1c(N2CCCC2)[nH]c(-c2ccccc2)nc1=S | inactive |
| Cc1ccc(-c2cccc(NC(=O)C3C4C=CC(C4)C3C(=O)O)c2)o1 (centres undefined) | inactive |
| NC(=O)/C(=N\OC(=O)c1ccco1)c1nc(-c2ccc(Br)cc2)cs1 | inactive |
| CCOC(=O)C(C)Oc1ccc(NC(=O)C(Cl)(Cl)Cl)cc1 (centres undefined) | inactive |
| CCOC1OC(=O)C(Cl)=C1Nc1ccccc1C (centres undefined) | inactive |
| COc1ccc(-c2ccc(=O)n(Cc3c(F)cccc3Cl)n2)cc1 | inactive |
| O=C(c1ccccc1)C1CN(Cc2ccccc2)CCC1(O)c1ccccc1 (centres undefined) | inactive |
| CCCCn1cnc2cc(NCc3cccc(OC)c3O)ccc21 | inactive |
| Oc1ccc(F)c2cccnc12 | inactive |
| c1ccc(Cn2nnc3c(N4CCc5ccccc5C4)ncnc32)cc1 | inactive |
| COc1c(C)cc(C(=O)C2CCCN(Cc3ccccn3)C2)cc1C (centres undefined) | inactive |
| CCOC(=O)N1CCN(C(=O)COC(=O)C2CCN(S(=O)(=O)c3c(Cl)cccc3Cl)CC2)CC1 | inactive |
| COC(=O)c1cc(Sc2cccc(Cl)c2Cl)ccn1 | inactive |
| CCOC(=O)Oc1ccc2oc(C)c(C(=O)OCCOC)c2c1 | inactive |
| Cc1nc(SCC(=O)NCC2CCCO2)c2c3c(sc2n1)CCCC3 (centres undefined) | inactive |
| COc1ccc(-c2cc(-c3ccc(OC)cc3)[nH]n2)cc1 | inactive |

| SMILES | outcome |
| --- | --- |
| O=C(OCC(=O)N1CCN(c2ccccc2)CC1)c1cnc(Cl)c(Cl)c1 | inactive |
| Cc1ccc2nc(-c3cccc(Br)c3)cc(C(=O)NC3=NCCS3)c2c1 | inactive |
| CCOC(=O)N1CCC(n2c(SCC(=O)OCc3ccccc3)nc3ccsc3c2=O)CC1 | inactive |
| CCCC12CN3CC(CCC)(CN(C1)C3c1ccccn1)C2=O (centres undefined) | inactive |
| C(=N\N1CCN(C2c3ccccc3-c3ccccc32)CC1)/c1ccccn1 | inactive |
| CCOC(=O)Cn1c(-c2ccccc2)ccc(C#N)c1=O | inactive |
| CCOc1[nH]n(-c2ccccc2)c(=O)c1C=Nc1ccc(OC)cc1 | inactive |
| COCCNC(=S)N/N=C(\C)c1ccc(OC)cc1 | inactive |
| COc1ccccc1/C(C)=N/NC(=S)NCc1ccccc1 | inactive |
| O=C(CCN1C(=O)C2CCCCC2C1=O)Nc1nc(-c2ccc(F)c(F)c2)cs1 (centres undefined) | inactive |
| CCOC(=O)c1cc(-c2csc(Nc3c(C)cc(C)cc3C)n2)on1 | inactive |
| Nc1c(-c2ccccn2)cnn1-c1nc(-c2ccc(F)cc2)cs1 | inactive |
| CCCOc1ccc2oc(=O)c3c(c2c1)CCCN3C(=O)CN1CCN(c2ncccn2)CC1 | inactive |
| CCOC(=O)c1cc(/C(C)=N/OC(=O)c2ccc(C(C)(C)C)cc2)on1 | inactive |
| O=C(Nc1cc(N2CCOCC2)ncn1)NC1(C(F)(F)F)Oc2ccc(Cl)cc2O1 (centres undefined) | inactive |
| CCc1ccc(-c2csc(-c3c[nH]c4ccccc34)n2)cc1 | inactive |
| Cc1ccc(CNc2ccc3c(c2)ncn3C(C)(C)C)cc1 | inactive |
| CCn1c(SCC(=O)N(C)CCC#N)nc2cc(S(=O)(=O)N3CCOCC3)ccc21 | inactive |
| CCc1ccc(N=Nc2ccc(O)c3[nH]cnc23)cc1 | inactive |
| C=CCOc1ccc(/C=C/C(=O)OCC(=O)NCC2CCCO2)cc1 (centres undefined) | inactive |
| CCCCOC(=O)CCN1C(=O)/C(=C2\SC(=S)N(CCC(=O)OCCCC)C2=O)SC1=S | inactive |
| Cc1ccc(NC(=O)Cn2ccsc2=N)c([N+](=O)[O-])c1 | inactive |
| COc1ccc(-c2nc(C#N)c(N3CCc4ccccc4C3)o2)cc1OC | inactive |

| SMILES | outcome |
| --- | --- |
| c1ccc(C2[C@H]3CN(CC4CCCCC4)[C@H](c4ccccc4)C34CC2(c2cccnc2)C4)cc1 (some centres undefined) | inactive |
| COc1ccc(NC(C#N)c2ccc(OC)cc2)cc1 (centres undefined) | inactive |
| O=[N+]([O-])c1c(C(Cl)Cl)nn(-c2ccc(Cl)cc2)c1N1CCCCC1 | inactive |
| O=C(NC(=S)Nc1cccc2cccnc12)c1ccccc1 | inactive |
| O=C(COc1ccccc1)NNc1nc2ccccc2s1 | inactive |
| C/C(=N\NC(=S)Nc1cccc(C)c1)c1cccc(N)c1 | inactive |
| O=C(COc1cccc(Oc2ccccc2)c1)Nc1ncccn1 | inactive |
| COc1ccc(Oc2ccc(N/C=C/C(=O)C(C)(C)C)cc2)cc1 | inactive |
| CCOc1ccc(NC(=S)Nc2ccc(C)c([N+](=O)[O-])c2)cc1 | inactive |
| O=c1c2c(-c3ccccc3)csc2ncn1/N=C/c1ccc(O)c([N+](=O)[O-])c1 | inactive |
| Cc1cc(C)n2nc(N)c(N=Nc3ccccc3)c2n1 | inactive |
| Cc1ccccc1-n1c(O)c(C=Nc2ccc3c(c2)OCO3)c(=O)[nH]c1=O | inactive |
| S=c1[nH]c2ccc3ccccc3c2[nH]1 | inactive |
| CC1CN(C(=S)SCC(=O)c2ccc([N+](=O)[O-])cc2)CC(C)O1 (centres undefined) | inactive |
| Cc1ncsc1CCOC(=O)c1ccc([N+](=O)[O-])cc1 | inactive |
| O=C(c1ccc(CNc2c(N3CCCC3)c(=O)c2=O)cc1)N1CC=C(c2ccccc2)CC1 | inactive |
| O=c1oc(-c2cccs2)nc2c1cnn2-c1ccccc1 | inactive |
| Cc1nc2ccc(NC(=O)N(C(C)C)C(C)C)cc2s1 | inactive |
| CCN1c2ccccc2N(C)C1(C)c1ccccc1 (centres undefined) | inactive |
| COC(=O)CSc1ncnc2c1sc1nc3c(cc12)COC(C)(C)C3 | inactive |
| Cc1ccc(NC(=O)COC(=O)C(NS(=O)(=O)c2ccc(Cl)cc2)C(C)O)cc1C (centres undefined) | inactive |
| Fc1ccc(N/N=C2/CC(c3ccccc3)Oc3ccccc32)c(F)c1 (centres undefined) | inactive |
| CCCCc1cc(=O)oc2cc(O)ccc12 | inactive |

| SMILES | outcome |
| --- | --- |
| CCCCN1C(=N)N([C@@H](CCC)CN2CCC[C@H]2CN2C(N)=NC[C@@H]2Cc2ccccc2)C[C@H]1Cc1ccccc1 | inactive |
| O=C(CNC(=O)c1ccc(Cl)cc1)c1ccc(Cl)cc1 | inactive |
| CCOC(=O)COc1cc(O)c2c(=O)cc(-c3ccccc3)oc2c1 | inactive |
| CC(=O)/C=C(\C)Nc1ccccc1O | inactive |
| N#Cc1nccnc1S(=O)(=O)c1cccs1 | inactive |
| CCOC(=O)C(=NC1CCS(=O)(=O)C1)NNc1ccc(Br)cc1 (centres undefined) | inactive |
| O=C(C[n+]1ccc(C(=O)c2ccccc2)cc1)Nc1ccc(C(F)(F)F)cc1 | inactive |
| C/C(=N\NC(N)=S)c1ccc(Cl)s1 | inactive |
| O=C(C/C=N\OCc1ccc([N+](=O)[O-])cc1)Nc1ccc(F)cc1F | inactive |
| O=C(NNc1ccc([N+](=O)[O-])cc1)c1ccco1 | inactive |
| CC1=C(C)C(=O)C(CCCCC#CCCCC#CCO)=C(C)C1=O | inactive |
| CC1CCCCC1NC(=O)c1ccc2c(c1)[nH]c(=O)n2C1CCCC1 (centres undefined) | inactive |
| CCCCOC(=O)CSc1nnc(-c2ccc(Cl)cc2Cl)o1 | inactive |
| COc1ccc(N=Cc2c(O)cc(C)oc2=O)cc1 | inactive |
| COc1ccc(-c2cc(O)cc(O)c2)cc1 | inactive |
| Cn1c(N)c(C(=O)COC(=O)c2ccc([N+](=O)[O-])o2)c(=O)n(C)c1=O | inactive |
| CSc1cccc(N=C2C(=O)Nc3ccccc32)c1 | inactive |
| Fc1ccc(-c2nnc(CSc3nnc(-c4cccs4)o3)o2)cc1 | inactive |
| Cc1ccc(Nc2nc(CSc3nnc(-c4cccs4)o3)cs2)cc1 | inactive |
| CCCNC(=S)Nc1ccc(Nc2ccccc2)cc1 | inactive |
| COc1ccc(NC(=O)CN(C)CC(=O)Nc2sc3c(c2C(N)=O)CCC3)cc1 | inactive |
| CCOC(=O)N1CCN(C(=O)CSc2nnc(-c3ccc(Cl)s3)o2)CC1 | inactive |
